Among the test systems are SK-MEL-2 melanoma; EKVX NSCLC; SN12C renal; UO-31 renal; TK-10 renal; ACHN renal; CAKI-1 renal; A498 renal; CCRF-CEM leukemia; MOLT-4 leukemia; SR leukemia; OVCAR-8 ovarian; OVCAR-5 ovarian; OVCAR-4 ovarian; SK-OV-3 ovarian; IGROV1 ovarian; OVCAR-3 ovarian; HS 578T breast; NCI/ADR-RES ovarian.
Assay in all cases: NCI-60 one-dose screen, 48 h (100 = growth as untreated, 0 = no growth, -100 = all killed)
Holding throughout (conditions): 10 µM unless noted

Molecules are shown by their SMILES. About 83,000 compounds went through this panel and 20% of them were active in at least one assay; those are over-represented in the sample as a whole.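 Interpretation: 100, growth as untreated; towards 0, rising growth inhibition; 0, no net growth; 0 to -100, cell death. Compounds scoring below 10 were considered active.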 Unmarked numbers belong to inactive results. Calls of active or inactive are those of the source.

For `CCc1cccc2c3c(sc12)C(c1ccc(Cl)cc1)C(C#N)=C(N)O3` (configuration not stated), the growth in the assay with SK-MEL-2 melanoma is 40.2%; in the assay with EKVX NSCLC, 48.2%; in the assay with SN12C renal, 38.3%; in the assay on UO-31 renal, 38.2%; in the assay with TK-10 renal, 69%; in the assay on ACHN renal it was 33.7%. Further, the growth was 3.05% (active) in the assay with CAKI-1 renal; 10.8% with A498 renal; 5.24% (active) in the assay with CCRF-CEM leukemia; 12.2% with MOLT-4 leukemia; 13.6% in the assay with SR leukemia; 29.4% with OVCAR-8 ovarian. Further, the growth is 24.6% with OVCAR-5 ovarian; 75.2% in the assay on OVCAR-4 ovarian; 58.3% in the assay on SK-OV-3 ovarian; 30.2% in the assay with IGROV1 ovarian; 2.19% (active) with OVCAR-3 ovarian; 4.92% (active) with HS 578T breast. Further, the growth in the assay with NCI/ADR-RES ovarian was 19.2%.
For the molecule `CCCCCCn1c(-c2ccc(C(=O)O/N=C(\N)c3ccc(OC)cc3)cc2)nc(-c2ccccc2)c1-c1ccccc1`, the growth in the assay with SK-MEL-2 melanoma is 47.3%; in the assay on EKVX NSCLC, -75.6% (active); in the assay on SN12C renal, -70.3% (active); in the assay with UO-31 renal, -86.4% (active); in the assay with TK-10 renal, -73.6% (active); in the assay with ACHN renal it was -91.5% (active). Besides, the growth in the assay with CAKI-1 renal is -64.5% (active); in the assay on A498 renal, 4.08% (active); with CCRF-CEM leukemia it was -35% (active); in the assay on MOLT-4 leukemia, -35.7% (active); in the assay on SR leukemia, -37.5% (active); in the assay with OVCAR-8 ovarian, 1.03% (active). Besides, the growth is 25.5% in the assay on OVCAR-5 ovarian; 7.82% (active) in the assay with OVCAR-4 ovarian; 77.9% in the assay on SK-OV-3 ovarian; -68.1% (active) in the assay on IGROV1 ovarian; 18% in the assay with OVCAR-3 ovarian; -20.4% (active) in the assay on HS 578T breast. The growth in the assay on NCI/ADR-RES ovarian is -36.9% (active).
In the case of `O=C(Nc1c2ccccc2nc2ccccc12)c1ccccc1CN1C(=O)c2ccccc2C1=O`, the growth is 43% with SK-MEL-2 melanoma; 43.1% in the assay with EKVX NSCLC; 34.6% with SN12C renal; 6.41% (active) in the assay with UO-31 renal; 45.6% in the assay with TK-10 renal; 10.8% in the assay with ACHN renal. The growth is 19.1% in the assay on CAKI-1 renal; -18.9% (active) with A498 renal; 40.8% with CCRF-CEM leukemia; 14.9% in the assay with MOLT-4 leukemia; 30.5% with SR leukemia; 31.3% in the assay on OVCAR-8 ovarian. Moreover, the growth in the assay with OVCAR-5 ovarian is 40.1%; in the assay on OVCAR-4 ovarian, 44.8%; in the assay with SK-OV-3 ovarian, 35.6%; in the assay on IGROV1 ovarian, 21.4%; in the assay on OVCAR-3 ovarian, 34.1%; in the assay with HS 578T breast, 21%. In the assay with NCI/ADR-RES ovarian, the growth was 29.3%.
For `COc1cccc(-c2nc(-c3ccc(NS(=O)(=O)c4ccccc4)cc3)[nH]c2-c2ccnc(Br)c2)c1`, the growth is 10.5% in the assay with SK-MEL-2 melanoma; 32.1% in the assay with EKVX NSCLC; 28.4% in the assay on SN12C renal; 11.8% in the assay on UO-31 renal; 46.3% in the assay with TK-10 renal; 11.9% with ACHN renal. In addition, the growth in the assay with CAKI-1 renal is 18.3%; with A498 renal, 28.4%; in the assay on CCRF-CEM leukemia, 18.9%; in the assay with MOLT-4 leukemia, 4.8% (active); in the assay on SR leukemia, 8.32% (active); in the assay with OVCAR-8 ovarian, 33.4%. For the same molecule, the growth in the assay on OVCAR-5 ovarian is 48.3%; in the assay on OVCAR-4 ovarian, 34.2%; in the assay on SK-OV-3 ovarian, 63.1%; with IGROV1 ovarian, 44.6%; in the assay with OVCAR-3 ovarian, 30.2%; in the assay on HS 578T breast it was 7.88% (active). The growth with NCI/ADR-RES ovarian was 40.8%.
As for `O=C(Nc1nc2ccc(F)cc2s1)c1cccnc1Nc1ccc(Cl)cc1Cl`, the growth with SK-MEL-2 melanoma was 43.5%; in the assay on EKVX NSCLC, 1.03% (active); in the assay with SN12C renal, 9.61% (active); with UO-31 renal, 28.5%; in the assay on TK-10 renal it was 11.4%; in the assay on ACHN renal, 27.5%. For the same molecule, the growth in the assay with CAKI-1 renal was -0.286% (active); with A498 renal, -4.34% (active); with CCRF-CEM leukemia, -3.42% (active); with MOLT-4 leukemia, 46%; in the assay on SR leukemia it was 32.8%; with OVCAR-8 ovarian, 19.5%. Besides, the growth in the assay on OVCAR-5 ovarian is 64.3%; in the assay on OVCAR-4 ovarian it was -31.3% (active); in the assay on SK-OV-3 ovarian, 44%; in the assay on IGROV1 ovarian it was 30.5%; in the assay with OVCAR-3 ovarian it was -3.55% (active); in the assay with HS 578T breast it was 20.9%. Also, the growth with NCI/ADR-RES ovarian was 1.58% (active).
For `Cc1ccc(-c2cnc3sc(C(=O)NCCc4ccccc4)c(C)n23)cc1`, the growth in the assay with SK-MEL-2 melanoma was 108%; in the assay on EKVX NSCLC, 86.8%; with SN12C renal it was 93.2%; in the assay with UO-31 renal, 75.1%; in the assay on TK-10 renal, 139%; with ACHN renal, 94.2%. In addition, the growth with CAKI-1 renal was 94.1%; with A498 renal it was 101%; in the assay on CCRF-CEM leukemia, 64.7%; in the assay with MOLT-4 leukemia, 87%; in the assay with SR leukemia, 110%; in the assay with OVCAR-8 ovarian, 96.9%. In addition, the growth is 98.5% in the assay on OVCAR-5 ovarian; 67% in the assay with OVCAR-4 ovarian; 84.6% in the assay with SK-OV-3 ovarian; 80.5% with IGROV1 ovarian; 79.4% in the assay with OVCAR-3 ovarian; 86.4% in the assay on HS 578T breast. For the same molecule, the growth in the assay on NCI/ADR-RES ovarian was 104%.
For `NC1=NC(c2cccc(Br)c2)c2sc3ccc(Cl)cc3c2N1` (configuration not stated), the growth in the assay with SK-MEL-2 melanoma is 108%; with EKVX NSCLC it was 85.5%; with SN12C renal it was 93.5%; with UO-31 renal, 62.8%; with TK-10 renal it was 123%; with ACHN renal, 92.9%. In addition, the growth in the assay with CAKI-1 renal is 79.5%; with A498 renal it was 104%; in the assay with CCRF-CEM leukemia, 121%; in the assay with MOLT-4 leukemia, 92.2%; with SR leukemia, 77.6%; in the assay on OVCAR-8 ovarian it was 102%. In addition, the growth in the assay on OVCAR-5 ovarian is 103%; in the assay with OVCAR-4 ovarian, 93.5%; in the assay on SK-OV-3 ovarian, 92.1%; in the assay with IGROV1 ovarian, 77%; with OVCAR-3 ovarian, 99.2%; with HS 578T breast, 104%. Further, the growth in the assay with NCI/ADR-RES ovarian was 103%.
Turning to `CCOC(=O)c1sc2ncc(-c3ccc(C)cc3)n2c1C`, the growth in the assay on SK-MEL-2 melanoma was 101%; with EKVX NSCLC, 88.4%; in the assay on SN12C renal, 86.6%; with UO-31 renal it was 78.2%; in the assay with TK-10 renal, 147%; in the assay on ACHN renal it was 84%. Besides, the growth with CAKI-1 renal is 88.1%; with A498 renal, 104%; in the assay with CCRF-CEM leukemia, 89.5%; in the assay with MOLT-4 leukemia it was 90.1%; in the assay with SR leukemia it was 112%; in the assay with OVCAR-8 ovarian, 94.7%. Also, the growth was 95.9% with OVCAR-5 ovarian; 95.4% with OVCAR-4 ovarian; 81.3% with SK-OV-3 ovarian; 71.3% in the assay with IGROV1 ovarian; 97.2% in the assay on OVCAR-3 ovarian; 96.7% in the assay on HS 578T breast. In the assay with NCI/ADR-RES ovarian, the growth is 92.9%.

The record behind these values is PubChem BioAssay (NCI).
